Experimental data: PubChem BioAssay (NCATS)

assay: qHTS profiling of the MIPE4 collection as inhibitors of Plasmodium falciparum (3D7) proliferation (AID 743344);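 further: scaled between DMSO vehicle wells and 0.29 µM artemisinin as full inhibition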; conditions: P. falciparum 3D7 in erythrocytes, SYBR Green DNA fluorescence, 72 h; at 28.5 µM unless noted
Procedure, shortened: (§1)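 Parasite DNA was quantified by SYBR Green I fluorescence (ex 485, em 535 nm) after overnight lysis in saponin/Triton buffer at room temperature. Cultures at 0.3% parasitemia and 2.5% hematocrit were first exposed to compound for 72 h at 37 C; signals were normalised to artemisinin (0.29 uM) and vehicle wells.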

Compound	parasite growth, % of DMSO control [%]
CN[C@@H](C)[C@H]1[C@H](O)C[C@@]2(C)[C@@H]3CC[C@H]4C(C)(C)[C@@H](NC)CC[C@@]45C[C@@]35CC[C@]12C	16.9
O=S(=O)(NCCNCC=Cc1ccc(Br)cc1)c1cccc2cnccc12	35.6
CNC(=O)[C@H](CC1=CN=C2C=CCC=C12)NC(=O)[C@@H](CC(=O)NO)CC(C)C	22
CN1CCN(c2cccc(Nc3nc4c(-c5ccc(S(C)(=O)=O)cc5)cccn4n3)c2)CC1	11.4
COc1nccc(-c2c(-c3ccc(F)cc3)ncn2C2CCNCC2)n1	36.4
C[C@@H](O[C@H]1OCCN(Cc2n[nH]c(=O)[nH]2)[C@@H]1c1ccc(F)cc1)c1cc(C(F)(F)F)cc(C(F)(F)F)c1	26.5
CN(CC=CC#CC(C)(C)C)Cc1cccc2ccccc12	15
O=C1NC(=O)C(c2cnc3ccccn23)=C1c1cn2c3c(cccc13)CN(C(=O)N1CCOCC1)CC2	22.1
OCCn1cc(-c2ccc3c(c2)CCC3=NO)c(-c2ccncc2)n1	67.4
CCC(C)SSc1ncc[nH]1 (stereo not given)	86.2
Cc1ccccc1C(=O)c1ccc(Nc2ccc(Br)cc2N)cc1Cl	27.4
Fc1ccc(CNc2ncnc3ccc(F)cc23)cc1	300

assay: qHTS profiling of the MIPE4 collection as inhibitors of Plasmodium falciparum (DD2) proliferation (AID 743345); conditions: P. falciparum Dd2 in erythrocytes, SYBR Green DNA, 72 h; at 28.5 µM unless noted
Procedure, shortened: as §1

Compound	parasite growth remaining, % of DMSO control (lower = more inhibition) [%]
CC(C)c1onc(-c2c(Cl)cccc2Cl)c1COc1ccc(C=Cc2cccc(C(=O)O)c2)c(Cl)c1	94.1
O=C1NC(=O)C(=Cc2ccc(-c3ccc(F)cc3O)o2)S1	71.3
COc1cc2nccc(Oc3ccc(NC(=O)Nc4ccc(F)cc4F)c(F)c3)c2cc1OC	36.3
C#C[C@]1(O)CC[C@H]2[C@H]3CCc4cc(OC)ccc4[C@H]3CC[C@@]21C	98.2
CCC(=O)OCC(=O)[C@@]1(OC(=O)CC)[C@@H](C)C[C@@H]2[C@H]3CCC4=CC(=O)C=C[C@]4(C)[C@@]3(F)[C@@H](O)C[C@@]21C	64.4
CC(C)(C)c1nc(-c2cccc(NS(=O)(=O)c3c(F)cccc3F)c2F)c(-c2ccnc(N)n2)s1	16.6
CC(C)C[C@@H](C(=O)N[C@H](C(=O)OC1CCCC1)c1ccccc1)[C@H](O)C(=O)NO	21.7
COC1CCC(C(=O)c2ccc3nc4c(cc3c2)CCCO4)CC1 (stereo not given)	31.2
CC(C)(O)CC(=O)NCCn1ccc2ncnc(Nc3ccc(Oc4cccc(C(F)(F)F)c4)c(Cl)c3)c21	18.3
CC[C@H](NC(=O)[C@H](C)NC)C(=O)N1C[C@@H](O)C[C@H]1Cc1c(-c2[nH]c3cc(F)ccc3c2C[C@H]2C[C@H](O)CN2C(=O)[C@H](CC)NC(=O)[C@H](C)NC)[nH]c2cc(F)ccc12	8.23
C[C@H]1COC2=C1C(=O)C(=O)c1c2ccc2c1CCCC2(C)C	12.1
Cn1cnc(-c2cc3nccc(Oc4ccc(NC(=S)NC(=O)Cc5ccccc5)cc4F)c3s2)c1	23.6
Fc1ccc(C(c2ccc(F)cc2)N2CCN(CC=Cc3ccccc3)CC2)cc1	14.4
COc1c(C)c2c(c(O)c1CC=C(C)CCC(=O)O)C(=O)OC2	17.9
N[C@@H](CC(=O)N1CCn2c(nnc2C(F)(F)F)C1)Cc1cc(F)c(F)cc1F	104
CN(C(Cc1ccc(OS(=O)(=O)c2cccc3cnccc23)cc1)C(=O)N1CCN(c2ccccc2)CC1)S(=O)(=O)c1cccc2cnccc12 (stereo not given)	7.38
COc1cc(C=CC(=O)O)ccc1O	95

Compound	parasite growth remaining, % of DMSO control (lower = more inhibition) [%]
CCC(=C(CC)c1ccc(O)cc1)c1ccc(O)cc1	96.4
Cc1ccc2c(=O)c3cccc(CC(=O)O)c3oc2c1C	94
COc1ccc2c(c1)c(C1=C(c3c[nH]c4ccccc34)C(=O)NC1=O)cn2CCCN(C)C	8.71
CCN(CC)CCCCNc1nc2cc(Cl)c(Cl)cc2nc1-c1ccc(-c2cccs2)s1	10.5
CC[C@]1(O)C[C@H]2CN(CCC3=c4ccccc4=N[C]3[C@@](C(=O)OC)(c3cc4c(cc3OC)N(C)[C@H]3[C@@](O)(C(N)=O)[C@H](O)[C@]5(CC)C=CCN6CC[C@]43[C@@H]65)C2)C1	14.1
CN[C@@H](C)[C@H]1[C@H](O)C[C@@]2(C)[C@@H]3CC[C@H]4C(C)(C)[C@@H](NC)CC[C@@]45C[C@@]35CC[C@]12C	50.3
O=S(=O)(NCCNCC=Cc1ccc(Br)cc1)c1cccc2cnccc12	19.2
CNC(=O)[C@H](CC1=CN=C2C=CCC=C12)NC(=O)[C@@H](CC(=O)NO)CC(C)C	47.4
CN1CCN(c2cccc(Nc3nc4c(-c5ccc(S(C)(=O)=O)cc5)cccn4n3)c2)CC1	11.3
COc1nccc(-c2c(-c3ccc(F)cc3)ncn2C2CCNCC2)n1	51.4
C[C@@H](O[C@H]1OCCN(Cc2n[nH]c(=O)[nH]2)[C@@H]1c1ccc(F)cc1)c1cc(C(F)(F)F)cc(C(F)(F)F)c1	52.9
CN(CC=CC#CC(C)(C)C)Cc1cccc2ccccc12	79.2
O=C1NC(=O)C(c2cnc3ccccn23)=C1c1cn2c3c(cccc13)CN(C(=O)N1CCOCC1)CC2	88
OCCn1cc(-c2ccc3c(c2)CCC3=NO)c(-c2ccncc2)n1	83.9
Cc1ccccc1C(=O)c1ccc(Nc2ccc(Br)cc2N)cc1Cl	44.1
Fc1ccc(CNc2ncnc3ccc(F)cc23)cc1	90.6
